The list shows a part of the results. Active and inactive are the calls of the source. Unless noted, how the calls were made is not given here.
Columns and labels:
[1] = PPC-1 cell viability loss – ATP content luminescence, cytotoxicity control for TRAIL apoptosis potentiator project, confirmation (AID 1447;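 active means reconfirmed compounds whose average cytotoxicity reaches 50% or more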;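 further: 0% = DMSO-treated cells and 100% = wells holding medium but no cells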); conditions: PPC-1 viability, ATPlite luminescence, overnight; at 5 µM; stronger effect = higher value
[2] = Brca1-Bard1 BiLC signal decrease – luminescence, single concentration, counter-screen for Mdm2/MdmX interaction inhibitor project, confirmation (AID 504668); conditions: Brca1/Bard1 bimolecular luciferase complementation counterscreen, at 8 µM, stronger effect = higher value
[3] = lowers stimulated NF-kB luciferase signal in Jurkat – cell-based, luminescence, single concentration, T-cell NF-kB inhibitor project, confirmation (AID 435020;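 active means inhibition reaching about 45% at 4 µM in either replicate, limit read from the data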;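 further: plate controls were PMA/ionomycin stimulated DMSO wells for no effect and unstimulated DMSO wells for full effect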); conditions: PMA/ionomycin-induced, 16 h, at 4 µM, stronger effect = higher value
[4] = molecular target: Tumor necrosis factor receptor superfamily member 10B (Homo sapiens) (UniProt O14763); experiment: viability loss of caspase-8 NB7 cells with TRAIL – with/without TRAIL, luminescence panel, confirmation (AID 651596; in the data active means activity above about 50%); conditions: NB7 neuroblastoma + caspase-8, TRAIL sensitization, NB7 Caspase-8, with TRAIL, mean of runs, at 10 µM, stronger effect = higher value
Tumor necrosis factor receptor superfamily member 10B (Homo sapiens), sequence (O14763 whole entry, looked up): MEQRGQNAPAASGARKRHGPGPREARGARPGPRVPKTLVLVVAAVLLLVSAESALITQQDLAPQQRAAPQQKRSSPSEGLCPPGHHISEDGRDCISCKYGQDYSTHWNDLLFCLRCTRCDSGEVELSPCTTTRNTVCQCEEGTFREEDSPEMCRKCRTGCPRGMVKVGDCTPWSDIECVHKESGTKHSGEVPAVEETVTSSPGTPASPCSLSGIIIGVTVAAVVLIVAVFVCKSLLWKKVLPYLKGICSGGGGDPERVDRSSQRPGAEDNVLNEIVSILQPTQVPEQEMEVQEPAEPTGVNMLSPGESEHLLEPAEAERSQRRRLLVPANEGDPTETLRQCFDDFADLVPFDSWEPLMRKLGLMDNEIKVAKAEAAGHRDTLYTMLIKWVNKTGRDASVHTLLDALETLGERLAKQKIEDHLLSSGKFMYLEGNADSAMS

[5] = as above; conditions: NB7 neuroblastoma + caspase-8, without TRAIL, NB7 Caspase-8, without TRAIL, mean of runs, at 10 µM
[6] = molecular target: Protein Mdm4 (Homo sapiens) + E3 ubiquitin-protein ligase Mdm2 (Homo sapiens) (UniProt O15151+Q00987); experiment: human Mdm2/MdmX binding disruption – cell-based, luminescence, single concentration, set 2, confirmation (AID 504601;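 active means mean inhibition of the luminescence signal across two replicates at or above 26 percent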); conditions: SaOS-2 split-luciferase Mdm2/MdmX complementation, at 8 µM, stronger effect = higher value
Protein Mdm4 (Homo sapiens) + E3 ubiquitin-protein ligase Mdm2 (Homo sapiens), sequence (O15151 whole entry, looked up): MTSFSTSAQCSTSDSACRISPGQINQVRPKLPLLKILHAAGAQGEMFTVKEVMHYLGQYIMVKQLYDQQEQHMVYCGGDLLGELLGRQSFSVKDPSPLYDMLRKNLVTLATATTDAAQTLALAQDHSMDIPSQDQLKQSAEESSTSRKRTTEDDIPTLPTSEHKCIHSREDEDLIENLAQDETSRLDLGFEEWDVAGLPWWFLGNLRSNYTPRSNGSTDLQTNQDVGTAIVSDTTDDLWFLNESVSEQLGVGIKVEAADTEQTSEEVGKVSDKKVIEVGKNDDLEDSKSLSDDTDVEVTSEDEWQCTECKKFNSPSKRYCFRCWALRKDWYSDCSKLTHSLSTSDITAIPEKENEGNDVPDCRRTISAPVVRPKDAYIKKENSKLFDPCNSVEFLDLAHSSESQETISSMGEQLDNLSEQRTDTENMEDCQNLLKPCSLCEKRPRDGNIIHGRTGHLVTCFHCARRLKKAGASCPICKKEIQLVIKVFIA
Protein Mdm4 (Homo sapiens) + E3 ubiquitin-protein ligase Mdm2 (Homo sapiens), sequence (Q00987 whole entry, looked up): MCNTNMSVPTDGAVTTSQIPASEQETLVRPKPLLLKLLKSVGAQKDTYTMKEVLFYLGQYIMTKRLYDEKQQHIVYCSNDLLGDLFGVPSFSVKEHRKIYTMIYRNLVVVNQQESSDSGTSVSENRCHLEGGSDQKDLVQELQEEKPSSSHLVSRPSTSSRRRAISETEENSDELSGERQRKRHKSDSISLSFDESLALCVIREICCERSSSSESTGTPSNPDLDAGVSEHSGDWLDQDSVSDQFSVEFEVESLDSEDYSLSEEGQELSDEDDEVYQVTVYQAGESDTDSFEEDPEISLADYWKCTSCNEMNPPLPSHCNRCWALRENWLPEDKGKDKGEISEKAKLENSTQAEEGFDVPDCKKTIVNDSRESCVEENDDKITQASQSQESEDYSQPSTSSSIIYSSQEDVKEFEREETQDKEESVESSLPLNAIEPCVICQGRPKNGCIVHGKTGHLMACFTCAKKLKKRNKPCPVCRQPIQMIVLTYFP

[7] = apoptosome-driven caspase-3 activation blockers – biochemical, fluorescence, DEVD-Rh110, 20 µM, confirmation (AID 504614;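 active means mean inhibition of at least 40% at 20 µM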;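 further: plate controls were DMSO wells for no effect and DEVD-CHO caspase inhibitor control wells for full effect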); conditions: reconstituted apoptosome, caspase-3 DEVD-Rh110 fluorescence; at 20 µM; stronger effect = higher value
[8] = detection-step artefacts after completed caspase reaction – biochemical, fluorescence, Rh110, 20 µM, artefact control for Apaf-1 inhibitor project, confirmation (AID 504615;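 active means signal rise of 40% or more at 20 µM, treated as a fluorescence artifact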); conditions: quenched caspase reaction, at 20 µM, stronger effect = higher value
[9] = HIF-2a driven luciferase blockers, single dose – luminescence, 786-0 RCC cells, confirmation (AID 651580;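 active means mean inhibition across four replicates of at least 40 percent at the single tested concentration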); conditions: HIF-2a luciferase reporter luminescence, overnight, at 18.8 µM, stronger effect = higher value
[10] = HIF-1a luciferase reporter signal reduction – MiaPaCa-2 cells, single concentration, counter-screen for HIF-2a inhibitor project, confirmation (AID 651589;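 active means mean inhibition of the reporter signal across four replicates at the single tested dose of 50% or more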); conditions: MiaPaCa-2 HIF-1a luciferase reporter, desferoxamine, overnight; at 18.8 µM; stronger effect = higher value
[11] = molecular target: PEG-3 (UniProt Q6IN02); experiment: inhibition of PEG-3 promoter-driven reporter – cell-based, HeLa, luciferase, CREF/GAPDH counter-screen panel, dose response (AID 624167); conditions: HeLa PEG-Prom luciferase reporter, overnight, CREF/GAPDH counter-screens; run 1, dose range 1, at 100 µM (top of the series)
PEG-3, sequence (Q6IN02 whole entry, looked up): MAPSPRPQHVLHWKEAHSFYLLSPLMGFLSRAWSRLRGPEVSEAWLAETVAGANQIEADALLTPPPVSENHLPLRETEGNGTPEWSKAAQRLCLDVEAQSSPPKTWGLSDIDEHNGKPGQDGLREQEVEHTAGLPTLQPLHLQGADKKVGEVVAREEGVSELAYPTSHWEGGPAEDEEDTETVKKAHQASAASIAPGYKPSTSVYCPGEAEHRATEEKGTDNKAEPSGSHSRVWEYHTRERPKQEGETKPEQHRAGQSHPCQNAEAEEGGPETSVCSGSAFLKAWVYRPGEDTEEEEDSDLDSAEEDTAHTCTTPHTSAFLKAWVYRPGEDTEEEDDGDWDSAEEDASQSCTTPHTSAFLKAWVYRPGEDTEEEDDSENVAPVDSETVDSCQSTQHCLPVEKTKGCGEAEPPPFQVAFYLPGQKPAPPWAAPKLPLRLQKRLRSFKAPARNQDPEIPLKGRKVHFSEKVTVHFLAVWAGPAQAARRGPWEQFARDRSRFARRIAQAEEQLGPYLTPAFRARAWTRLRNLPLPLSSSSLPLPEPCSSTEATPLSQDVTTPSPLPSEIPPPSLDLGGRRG

[12] = molecular target: PEG-3 (UniProt Q6IN02); experiment: as above; conditions: HeLa PEG-Prom luciferase reporter, overnight, CREF/GAPDH counter-screens; run 2, dose range 1, at 100 µM (top of the series)

CCc1nc2ccccc2c(=O)n1-c1cccc(OC)c1
cytotoxicity [1]: -11.4% (inactive)

c1ccc2c(N3CCNCC3)nsc2c1
inhibition [2]: 29.6% (active)

CCOc1ccc(-c2cc(C)[n+](CCN(CC)CC)c(-c3ccc(OCC)cc3)c2)cc1
inhibition [3]: 21.7% (inactive)
activity [4]: 62.5%
activity [5]: 59.2%

Cc1cc(O)c2c(c1)C(=O)C13C(=C2O)C(=O)[C@H]2[C@@H](O)[C@@H]1[C@H]1[C@H](O)[C@@H]3C(=O)C3=C(O)c4c(O)cc(C)cc4C(=O)C312 (stereo partly drawn)
inhibition [2]: 29.6% (active)

Cn1c(NN=O)nc2ccccc21
inhibition [2]: 35.8% (active)

Clc1ccc(C(c2ccc(Cl)cc2)n2cc[n+](CC(OCc3ccc(Cl)cc3Cl)c3ccc(Cl)cc3Cl)c2)cc1 (stereo not drawn)
inhibition [2]: 28.6% (active)

Brc1ccc2c(c1)C(OC1CN3CCC1CC3)c1ccccc1CS2 (stereo not drawn)
inhibition [2]: 33.8% (active)

CCOC(=O)c1ccc(-[n+]2c(-c3ccccc3)cc(-c3ccccc3)cc2-c2ccccc2)cc1
inhibition [2]: 23.6% (active)

CCn1nc(-c2ccccc2)nc2c(=O)n(C)c(=O)nc1-2
inhibition [2]: 23.3% (active)

Fc1ccc(C(OCCN2CCN(CCCc3ccccc3)CC2)c2ccc(F)cc2)cc1
inhibition [2]: 30.4% (active)

CCCCCCCCCCCCn1ccc(=N)cc1
inhibition [3]: 80.3% (active)
inhibition [6]: 103% (active)
inhibition [7]: 32% (inactive)
activation (fluorescence interference) [8]: 3.55% (inactive)
inhibition [9]: 64% (active)
inhibition [10]: 106% (active)
activity [4]: 92.9%
activity [5]: 80%

Cc1c(C(=O)N2CCC3(CC2)OCCO3)sc2ncnc(N3CCN(c4ccccn4)CC3)c12
inhibition [11]: 97.5%
inhibition [12]: 102%

COc1cc2c3cc1Oc1c(OC)c(OC)cc4c1[C@H](Cc1ccc(cc1)Oc1cc(ccc1O)C[C@H]3N(C)CC2)N(C)CC4
inhibition [2]: 29.8% (active)
